HT1080-NT tox: kills 2HG-producing HT-1080-NT fibrosarcoma cells; HT-1080-NT fibrosarcoma viability, CellTiter-Glo ATP luminescence, 48 h; Potency, µM (titrated, usually from 46.1 µM), without a hit: at the top dose activity, negative = less viability, hits mostly cytotoxic; hit rate 1.6% among 360,000;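 also: NT is the 2HG producing partner of a matched IDH1 knockdown line; potency is read from the fitted curve at half-maximal effect; 0% = DMSO-treated cells and -100% = media-only wells without cells; nearly all actives have a fitted effect of over 55% in size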
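Read-out is CellTiter-Glo luminescence after 10 minutes at room temperature, following 48 hours' compound treatment of HT-1080-NT cells (750 cells/well, RPMI, 5% FBS, 37 degrees C).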
IL1B secr inh: blocks inflammasome-driven IL-1 beta release; THP-1 LPS/ATP IL-1B secretion, AlphaLISA, 16 h; active compounds read low; activity change, % at 57.5 µM; hit rate 4.7% among 360,000; AID 743279; in the data active = activity change below about -50%; inconclusive = mostly about -30% to -49%
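THP-1 cells pretreated 1 hr with compounds (up to 57.5 uM final), then stimulated with LPS (250 ng/mL final) plus ATP (1.25 mM final); secreted IL-1B measured by AlphaLISA after 16 hr, decreased signal indicating inhibition.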
HT1080 IDH1KD tx: HT-1080 IDH1 knockdown cell toxicity (counter line); HT-1080 IDH1 knockdown viability, ATP luminescence, 48 h; Potency, µM (top dose mostly 46.1 µM), for inactives: at the top dose activity, negative = toxicity, usual class: cytotoxic; hit rate 2% among 360,000;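 also: potency is read from the fitted curve at half-maximal effect; 0% = DMSO wells and -100% = cell-free medium wells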
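IDH1KD HT-1080 cells, 750/well, RPMI + 5% FBS; compound pinned after 2 h settling; 48 h, 37 °C; CellTiter-Glo luminescence; % activity normalised to DMSO and no-cell wells; curves fitted, classed by r2 and efficacy.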
12-LOX inh: inhibitors of human 12S-lipoxygenase ALOX12 | P18054 | purified 12hLO, xylenol orange hydroperoxide absorbance | Potency, µM (top dose mostly 108 µM), for the others: at the highest dose activity change, negative = inhibition, usual class: inhibitors | hit rate 1.1% among 580,000 | AID 1671190; also: potency is read from the fitted curve at half-maximal effect
Target sequence (P18054 whole entry, looked up): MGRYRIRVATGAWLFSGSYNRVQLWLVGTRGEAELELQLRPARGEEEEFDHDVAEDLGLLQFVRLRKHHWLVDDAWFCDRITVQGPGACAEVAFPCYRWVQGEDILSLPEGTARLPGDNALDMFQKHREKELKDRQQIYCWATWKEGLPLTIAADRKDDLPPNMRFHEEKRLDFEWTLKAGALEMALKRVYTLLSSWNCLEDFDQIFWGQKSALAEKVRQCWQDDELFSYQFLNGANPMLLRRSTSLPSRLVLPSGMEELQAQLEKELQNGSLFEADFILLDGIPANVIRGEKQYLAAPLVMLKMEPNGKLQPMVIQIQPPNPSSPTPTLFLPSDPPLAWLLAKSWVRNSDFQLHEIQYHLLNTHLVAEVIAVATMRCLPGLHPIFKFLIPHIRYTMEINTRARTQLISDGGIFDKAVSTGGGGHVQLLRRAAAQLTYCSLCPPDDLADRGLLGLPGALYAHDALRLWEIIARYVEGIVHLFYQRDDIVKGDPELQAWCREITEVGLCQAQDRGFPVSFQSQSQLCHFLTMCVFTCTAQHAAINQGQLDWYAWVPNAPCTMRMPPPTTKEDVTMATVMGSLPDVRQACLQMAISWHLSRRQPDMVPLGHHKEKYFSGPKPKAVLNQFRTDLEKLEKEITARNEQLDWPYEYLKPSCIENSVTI
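Purified human 12hLO at 150 nM in 25 mM Hepes, 0.01% Triton X-100, pH 7.0, preincubated 15 min at room temperature with compound. Reaction started with 40 uM arachidonic acid, 30 min at room temperature. Hydroperoxide measured by Fe-xylenol orange, 573/405 nm absorbance ratio.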
TDP1 cell CPT: DT40-hTDP1 cell growth loss with CPT; chicken DT40 Tdp1-/-;hTDP1 cells + 20 nM CPT, ATP luminescence, 48 h; Potency, µM (top dose mostly 46.2 µM), for the others: at the top dose activity change, negative = growth inhibition, hits mostly inhibitors; hit rate 12% among 420,000; also: potency is read from the fitted curve at half-maximal effect; nearly all actives have a fitted effect of over 55% in size
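Chicken DT40 Tdp1-/- cells stably complemented with human TDP1 were seeded at 400 cells/well in medium containing 20 nM camptothecin, exposed to pin-transferred compounds, and grown at 37 °C for at least 48 hr. Viability was read as ATP luminescence.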
TDP1 cell noCPT: qHTS for Inhibitors of human tyrosyl-DNA phosphodiesterase 1 (TDP1): qHTS in cells in absence of CPT | Potency, µM (highest dose often 46.2 µM), for inactives: at the highest dose activity change, negative = growth inhibition, actives largely listed as inhibitors | hit rate 15% among 420,000 | DT40 Tdp1-/- hTDP1 cells, no CPT, ATP luminescence, 48 h | AID 686978, 2013; also: potency is read from the fitted curve at half-maximal effect; nearly all actives have a fitted effect of over 55% in size
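Seeded 400 DT40-hTDP1 cells/well (vehicle DMSO, no 20 nM CPT); pinned compounds; ≥48 hr at 37 °C; CellTiter-Glo luminescence as viability measure.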
The depositor's hits bear a star; i = inactive; ? = inconclusive; · = no result given; [ ] = another dose, or the depositor's remark. The sample as a whole holds a higher share of hits than the screen did. Unless noted, calls follow the shape of the dose curve; as a rule, active = well fitted curve in the direction sought with a large enough effect; inconclusive = small, poorly fitted or top-dose-only effect, or another doubt; inactive = no such curve, though single readings can be large; an effect the other way counts as inactive or inconclusive. Unless noted, % is scaled to controls: 0 for no effect and ±100 for the full control effect.

SMILES | HT1080-NT tox | IL1B secr inh | HT1080 IDH1KD tx | 12-LOX inh | TDP1 cell CPT | TDP1 cell noCPT
O=C1NC(=O)C2(CCCC2C(=O)O)N1 (configuration not stated) | 7% | 19 | 4% | 2% | 1% | 0%
COc1ccc(/C=C2/SC(=S)N(CCCC(=O)Nc3ccc(O)cc3)C2=O)cc1 | ? | -17 | ? | -25% | ? | ?
CC[n+]1c(/C=C/c2ccc(N(C)C)cc2)ccc2ccccc21 | 10µM* | -99* | 10µM* | ? | 0.16µM* | 0.15µM*
COc1cccc(C(=O)c2c[nH]c(C(=O)NCc3cccs3)c2)c1 | -4% | -62* | 7% | 0% | -2% | -22%
O=C(CN1C(=O)NC2(CCCc3ccccc32)C1=O)c1ccc(Br)cc1 (configuration not stated) | 0% | -8 | 2% | ? | ? | 13µM*
Cn1c(SCC(=O)NCC2CCCO2)ncc(C(=O)Nc2ccccc2)c1=O (configuration not stated) | -18% | -74* | -8% | 2% | 26µM* | 23µM*
CCCSc1nc(N)c2c3c(sc2n1)CN(C)CC3 | -5% | -17 | 1% | · | -26% | 23µM*
Cc1ccc(C)c(NC(=O)CSCc2cc(C)no2)c1 | · | · | · | -26% | · | ·
O=C(c1cc([N+](=O)[O-])ccc1N1CCOCC1)N1CCN(c2ccc([N+](=O)[O-])cc2)CC1 | -9% | -11 | -14% | -13% | 13µM* | 15µM*
O=C(CSc1ccc2nnc(-c3ccc(F)cc3)n2n1)N1CCCc2ccccc21 | 1% | -7 | -7% | 0% | 18µM* | 16µM*
NNC(=O)CSc1c(-c2ccccc2)c2cc(Cl)ccc2[nH]c1=O | -2% | -18 | -2% | 110% | 2% | ?
Cn1c(=O)c2[nH]c(CN3CCc4ccccc4C3)nc2n(C)c1=O | · | · | · | 1% | · | ·
CCc1ccccc1NC(=O)CSc1nc2nc(C)c(Br)cc2[nH]1 | · | · | · | 25% | · | ·
Cc1ccc2[nH]c(C(=O)O)c(NC(=O)CN3CCN(c4cccc(C)c4C)CC3)c2c1 | ? | 45 | ? | 0% | ? | 23µM*
C/C(=N\Nc1nc(C)cc(C)n1)c1ccc([N+](=O)[O-])cc1 | · | · | · | 16% | · | ·
CCOC(=O)c1c(C)oc2nc(C)nc(NCc3ccccc3Cl)c12 | · | · | · | -11% | 16µM* | ?
COCCn1ncc(N2CCC(NC(=O)c3ccccc3OC)CC2)cc1=O | · | · | · | 44% | · | ·
Cn1nnc2c(NCc3ccccc3)ncnc21 | · | · | · | -23% | 2% | -6%
CCN(CC)c1nn2c(=O)c(C(=O)NCc3ccccc3Br)cnc2s1 | · | · | · | ? | 23µM* | ?
CCOC(=O)c1ccc(N/C=C/C(=O)c2ccc(OC)c(OC)c2)cc1 | -19% | -21 | ? | -5% | -18% | ?
CCOc1cc(CNCc2ccncc2)cc(Br)c1OCc1ccccc1F | ? | -13 | ? | ? | ? | ?
OCCCn1c(C2CCCN2c2nc(-c3ccc(F)cc3)cs2)nc2cc(Cl)c(N3CCCCC3)cc21 (configuration not stated) | 1% | 15 | 0% | -8% | ? | 21µM*
COc1ccc(CCNC(=O)C2CCN(Cc3nc(-c4ccccc4C)oc3C)CC2)cc1OC | ? | -29 | ? | 0% | 23µM* | 16µM*
CNC(=O)[C@@H]1C[C@@H](O)CN1C1CCN(C(=O)C2CCCCC2)CC1 | · | · | · | 38% | · | ·
CCOc1nccnc1NC1CCN(C(=O)C2CCCO2)CC1 (configuration not stated) | · | · | · | 34% | · | ·
SMILES | HT1080-NT tox | IL1B secr inh | HT1080 IDH1KD tx | 12-LOX inh | TDP1 cell CPT | TDP1 cell noCPT
CCCCn1nc2cc(C(=O)NCC34CC5CC(CC(C5)C3)C4)ccc2c1OCC | -21% | -23 | -4% | ? | ? | 16µM*
COc1cc(C2C3=C(CC(C)(C)CC3=O)N(C)C3=C2C(=O)CC(C)(C)C3)cc(Br)c1O | -2% | -8 | -3% | 0% | -6% | -15%
Cc1cc(F)ccc1-c1cc(C(=O)NCc2ccccc2)[nH]n1 | 12% | -24 | 14% | -4% | 26µM* | ?
Cc1c(C(=O)Nc2cccc(-c3nc4ccccc4s3)c2)oc2ccccc12 | · | · | · | -25% | 16µM* | 18µM*
COC(=O)c1ccc(NC(=O)c2ccc3nc(C)sc3c2)cc1 | -12% | 34 | -13% | 1% | -6% | -1%
Cc1c(CC(=O)NCCc2ccccc2F)c(=O)oc2cc(O)ccc12 | · | · | · | -1% | · | ·
Cc1ccc(NC(=O)c2ccc3c(c2)NC(=O)c2ccccc2S3)c(Cl)c1 | · | · | · | ? | 3.7µM* | 3.3µM*
CC1=C/C(=N\OS(=O)(=O)c2ccccc2)C(C(C)C)=CC1=O | ? | -95* | ? | · | 1.6µM* | 2.3µM*
COc1cc(NCCCCC(C)N)c2nccc(C)c2c1 (configuration not stated) | ? | -12 | ? | ? | 5.8µM* | 3.7µM*
Cc1nc(C(=O)NNC(=O)c2ccc(C(F)(F)F)cc2)cs1 | -24% | 55 | ? | -6% | ? | 21µM*
CCOc1ccc(-n2c(=S)sc3c(=O)[nH]c(SCC(=O)N4CCC(C)CC4)nc32)cc1 | 0% | 20 | 10% | 45µM* | -26% | ?
Cc1cc(C(=O)CN2C(=O)NC(C)(c3ccc(F)c(F)c3)C2=O)c(C)n1C1CC1 (configuration not stated) | -10% | 28 | 3% | 4% | 7.3µM* | 5.8µM*
Cc1nc(-c2ccccc2)n(CC(=O)Nc2cccc(C#N)c2)c(=O)c1CCO | · | · | · | -6% | · | ·
Cc1cccc(Oc2ccc(S(=O)(=O)N3CCCCC3)cc2NCC(=O)Nc2cc(C)on2)c1 | · | · | · | -21% | · | ·
COC(=O)c1ccc(/C=C/c2ccc3cccc(OC(C)=O)c3n2)cc1 | -26% | 13 | ? | -27% | 18µM* | 21µM*
CN(C)C(=O)N1CCn2c(nnc2-c2cncc(Br)c2)C1 | · | · | · | 2%[6.33 µM] | · | ·
Cc1cc(C)c(N)c([N+](=O)[O-])c1 | · | · | · | -29% | · | ·
CC(C)c1ccc(C(=O)NCc2ccc(CN3CCCC3)cc2)cc1 | · | · | · | -2% | · | ·
Cc1ccc(S(=O)(=O)NN=C(c2ccccc2)c2cccs2)cc1 | -16% | -12 | -13% | ? | -19% | 12µM*
